# Reference: PubChem BioAssay AID1159580 (chemical genetic matrix, 2015)
# Hit rate of the full screen: of about 5,500 compounds, about 2,000 (36%) were called active. Inconclusive results (about 18%) are left out. Some of the results follow. Values without a mark were called inactive. Rule as the data show it: active = normalized growth mostly below about 0.91 (no sharp cut-off); inconclusive = no clear call, values can overlap the other calls; inactive = mostly above about 0.92.
# Test: chemical genetic growth profiling, strain panel (AID 1159580);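 also: tested at 20 µM; growth read once vehicle control cultures reached saturation at 30 °C; 1 = growth at the plate median or of vehicle wells; lower values mean less growth of the strain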
# Conditions: growth OD
# [1] = S. cerevisiae deletion strains, locus YDL101C, strain DUN1, hits give low values
# [2] = S. cerevisiae deletion strains, locus YHR030C, strain SLT2, hits give low values
smiles,measurement,setting,value
CSC(SC)=C(C#N)C(=O)c1ccccc1Cl,normalized growth,"S. cerevisiae deletion strains, locus YAR019C, strain CDC15, hits give low values",0.422 (active)
same,normalized growth,"S. cerevisiae deletion strains, locus YBL105C, strain PKC1, hits give low values",0.636 (active)
same,normalized growth,"S. cerevisiae deletion strains, locus YBR135W, strain CKS1, hits give low values",0.816 (active)
same,normalized growth,"S. cerevisiae deletion strains, locus YBR160W, strain CDC28, hits give low values",0.937
same,normalized growth,"S. cerevisiae deletion strains, locus YDL017W, strain CDC7, hits give low values",0.911
same,normalized growth,"S. cerevisiae deletion strains, locus YDL028C, strain MPS1, hits give low values",0.934
same,normalized growth,[1],0.583 (active)
same,normalized growth,"S. cerevisiae deletion strains, locus YDL108W, strain KIN28, hits give low values",0.927
same,normalized growth,"S. cerevisiae deletion strains, locus YDL132W, strain cdc53, hits give low values",0.626 (active)
same,normalized growth,"S. cerevisiae deletion strains, locus YDL214C, strain PRR2, hits give low values",0.135 (active)
same,normalized growth,"S. cerevisiae deletion strains, locus YDR052C, strain DBF4, hits give low values",0.826 (active)
same,normalized growth,"S. cerevisiae deletion strains, locus YDR054C, strain cdc34, hits give low values",0.507 (active)
same,normalized growth,"S. cerevisiae deletion strains, locus YDR226W, strain ADK1, hits give low values",0.911
same,normalized growth,"S. cerevisiae deletion strains, locus YDR477W, strain SNF1, hits give low values",0.134 (active)
same,normalized growth,"S. cerevisiae deletion strains, locus YER123W, strain YCK3, hits give low values",0.114 (active)
same,normalized growth,"S. cerevisiae deletion strains, locus YER133W, strain GLC7, hits give low values",0.116 (active)
same,normalized growth,"S. cerevisiae deletion strains, locus YFL009W, strain cdc4, hits give low values",0.707 (active)
same,normalized growth,"S. cerevisiae deletion strains, locus YFL029C, strain CAK1, hits give low values",0.326 (active)
same,normalized growth,"S. cerevisiae deletion strains, locus YFR003C, strain YPI1, hits give low values",0.915
same,normalized growth,"S. cerevisiae deletion strains, locus YFR019W, strain FAB1, hits give low values",0.105 (active)
same,normalized growth,"S. cerevisiae deletion strains, locus YGR040W, strain KSS1, hits give low values",0.13 (active)
same,normalized growth,"S. cerevisiae deletion strains, locus YGR052W, strain FMP48, hits give low values",0.144 (active)
same,normalized growth,"S. cerevisiae deletion strains, locus YGR092W, strain DBF2, hits give low values",0.118 (active)
same,normalized growth,[2],0.118 (active)
same,normalized growth,"S. cerevisiae deletion strains, locus YHR079C, strain IRE1, hits give low values",0.134 (active)
same,normalized growth,"S. cerevisiae deletion strains, locus YHR082C, strain KSP1, hits give low values",0.133 (active)
same,normalized growth,"S. cerevisiae deletion strains, locus YHR205W, strain SCH9, hits give low values",0.0151 (active)
same,normalized growth,"S. cerevisiae deletion strains, locus YIL147C, strain SLN1, hits give low values",0.937
same,normalized growth,"S. cerevisiae deletion strains, locus YJL095W, strain BCK1, hits give low values",0.119 (active)
same,normalized growth,"S. cerevisiae deletion strains, locus YJL157C, strain FAR1, hits give low values",0.121 (active)
same,normalized growth,"S. cerevisiae deletion strains, locus YJR016C, strain ILV3, hits give low values",0.863 (active)
same,normalized growth,"S. cerevisiae deletion strains, locus YJR066W, strain TOR1 (second series), hits give low values",0.105 (active)
same,normalized growth,"S. cerevisiae deletion strains, locus YJR066W, strain TOR1, hits give low values",0.105 (active)
same,normalized growth,"S. cerevisiae deletion strains, locus YKL048C, strain ELM1, hits give low values",0.182 (active)
same,normalized growth,"S. cerevisiae deletion strains, locus YKL067W, strain YNK1, hits give low values",0.163 (active)
same,normalized growth,"S. cerevisiae deletion strains, locus YKL101W, strain HSL1, hits give low values",0.153 (active)
same,normalized growth,"S. cerevisiae deletion strains, locus YKL203C, strain TOR2, hits give low values",0.0997 (active)
same,normalized growth,"S. cerevisiae deletion strains, locus YLR113W, strain HOG1, hits give low values",0.147 (active)
same,normalized growth,"S. cerevisiae deletion strains, locus YLR133W, strain CKI1, hits give low values",0.132 (active)
same,normalized growth,"S. cerevisiae deletion strains, locus YLR403W, strain SFP1, hits give low values",0.0452 (active)
same,normalized growth,"S. cerevisiae deletion strains, locus YML070W, strain DAK1, hits give low values",0.113 (active)
same,normalized growth,"S. cerevisiae deletion strains, locus YMR001C, strain CDC5, hits give low values",0.732 (active)
same,normalized growth,"S. cerevisiae deletion strains, locus YMR205C, strain PFK2 (second series), hits give low values",0.179 (active)
same,normalized growth,"S. cerevisiae deletion strains, locus YNL006W, strain LST8, hits give low values",0.304 (active)
same,normalized growth,"S. cerevisiae deletion strains, locus YNL020C, strain ARK1, hits give low values",0.115 (active)
same,normalized growth,"S. cerevisiae deletion strains, locus YNL161W, strain CBK1, hits give low values",0.661 (active)
same,normalized growth,"S. cerevisiae deletion strains, locus YNL183C, strain NPR1, hits give low values",0.133 (active)
same,normalized growth,"S. cerevisiae deletion strains, locus YNL207W, strain RIO2, hits give low values",0.355 (active)
same,normalized growth,"S. cerevisiae deletion strains, locus YNL307C, strain MCK1 (second series), hits give low values",0.106 (active)
same,normalized growth,"S. cerevisiae deletion strains, locus YOL078W, strain AVO1, hits give low values",0.573 (active)
same,normalized growth,"S. cerevisiae deletion strains, locus YOL136C, strain PFK27, hits give low values",0.101 (active)
same,normalized growth,"S. cerevisiae deletion strains, locus YOR061W, strain CKA2, hits give low values",0.122 (active)
same,normalized growth,"S. cerevisiae deletion strains, locus YOR119C, strain RIO1, hits give low values",0.125 (active)
same,normalized growth,"S. cerevisiae deletion strains, locus YOR231W, strain MKK1, hits give low values",0.127 (active)
same,normalized growth,"S. cerevisiae deletion strains, locus YPL031C, strain PHO85, hits give low values",0.108 (active)
same,normalized growth,"S. cerevisiae deletion strains, locus YPL153C, strain RAD53, hits give low values",0.121 (active)
same,normalized growth,"S. cerevisiae deletion strains, locus YPL204W, strain HRR25, hits give low values",0.117 (active)
same,normalized growth,"S. cerevisiae deletion strains, locus YPL209C, strain IPL1, hits give low values",0.774 (active)
same,normalized growth,"S. cerevisiae deletion strains, locus YPL256C, strain CLN2, hits give low values",0.161 (active)
same,normalized growth,"S. cerevisiae deletion strains, locus YPR025C, strain CCL1, hits give low values",0.723 (active)
same,normalized growth,"S. cerevisiae deletion strains, locus YPR106W, strain ISR1, hits give low values",0.936
same,normalized growth,"S. cerevisiae deletion strains, locus YPR111W, strain DBF20, hits give low values",0.934
same,normalized growth,"S. cerevisiae deletion strains, strain NNK1, hits give low values",0.342 (active)
same,normalized growth,"S. cerevisiae deletion strains, strain TSCII, hits give low values",0.434 (active)
COc1cccc(CC(=O)NN)c1,normalized growth,"S. cerevisiae deletion strains, locus YAL013W, strain DEP1, hits give low values",0.982
same,normalized growth,"S. cerevisiae deletion strains, locus YBR229C, strain ROT2, hits give low values",1.02
same,normalized growth,[1],1.05
same,normalized growth,"S. cerevisiae deletion strains, locus YDL134C, strain PPH21, hits give low values",0.995
same,normalized growth,"S. cerevisiae deletion strains, locus YDR150W, strain NUM1, hits give low values",1.03
same,normalized growth,"S. cerevisiae deletion strains, locus YEL061C, strain CIN8, hits give low values",1
same,normalized growth,"S. cerevisiae deletion strains, locus YGR078C, strain PAC10, hits give low values",1.04
same,normalized growth,"S. cerevisiae deletion strains, locus YGR229C, strain SMI1, hits give low values",0.999
same,normalized growth,[2],1.06
same,normalized growth,"S. cerevisiae deletion strains, locus YHR087W, strain rtc3, hits give low values",0.971
same,normalized growth,"S. cerevisiae deletion strains, locus YJL187C, strain SWE1, hits give low values",0.981
same,normalized growth,"S. cerevisiae deletion strains, locus YJR043C, strain POL32, hits give low values",1.02
same,normalized growth,"S. cerevisiae deletion strains, locus YJR075W, strain HOC1, hits give low values",0.991
same,normalized growth,"S. cerevisiae deletion strains, locus YKL190W, strain CNB1, hits give low values",1
same,normalized growth,"S. cerevisiae deletion strains, locus YLR039C, strain RIC1, hits give low values",1.02
same,normalized growth,"S. cerevisiae deletion strains, locus YLR058C, strain SHM2 (second series), hits give low values",0.987
same,normalized growth,"S. cerevisiae deletion strains, locus YLR085C, strain ARP6, hits give low values",0.995
same,normalized growth,"S. cerevisiae deletion strains, locus YLR262C, strain YPT6, hits give low values",0.98
same,normalized growth,"S. cerevisiae deletion strains, locus YML094W, strain GIM5, hits give low values",0.982
same,normalized growth,"S. cerevisiae deletion strains, locus YMR219W, strain ESC1, hits give low values",0.986
same,normalized growth,"S. cerevisiae deletion strains, locus YMR263W, strain SAP30, hits give low values",1
same,normalized growth,"S. cerevisiae deletion strains, locus YMR307W, strain GAS1, hits give low values",0.987
same,normalized growth,"S. cerevisiae deletion strains, locus YNL153C, strain GIM3, hits give low values",1.04
same,normalized growth,"S. cerevisiae deletion strains, locus YNL298W, strain CLA4 (second series), hits give low values",1.02
same,normalized growth,"S. cerevisiae deletion strains, locus YNL322C, strain KRE1, hits give low values",1.01
same,normalized growth,"S. cerevisiae deletion strains, locus YNR030W, strain Alg12, hits give low values",0.986
same,normalized growth,"S. cerevisiae deletion strains, locus YPL055C, strain LGE1, hits give low values",0.96
same,normalized growth,"S. cerevisiae deletion strains, locus YPL241C, strain CIN2, hits give low values",1.01
same,normalized growth,"S. cerevisiae deletion strains, locus YPR135W, strain CTF4, hits give low values",1.04
same,normalized growth,"S. cerevisiae strains, strain wild type, hits give low values",1.02
